Reference: PubChem BioAssay (Tox21)
Where “and” joins values, the source holds several entries; their conditions need not be identical. Equal values may be shown once. Values without a mark were called inactive. Results filed as inconclusive are left out. A call without a number means that no potency is given here. Calls of active or inactive are those of the source. Unless noted, calls come from the whole dose curve; as a rule, active = well fitted curve in the direction sought with a large enough effect in the repeat runs; inconclusive = weak or mixed curves; inactive = no such curve, though single readings can be large; an effect the other way counts as inactive or inconclusive.

Experiments:
[1] = molecular target: Progesterone receptor (Homo sapiens) (UniProt P06401); assay: qHTS assay to identify small molecule agonists of the progesterone receptor (PR) signaling pathway (AID 1346784; calls by dose curve; note: nearly all actives have a fitted effect of over 30% in size)
Progesterone receptor (Homo sapiens), sequence (P06401 whole entry, looked up): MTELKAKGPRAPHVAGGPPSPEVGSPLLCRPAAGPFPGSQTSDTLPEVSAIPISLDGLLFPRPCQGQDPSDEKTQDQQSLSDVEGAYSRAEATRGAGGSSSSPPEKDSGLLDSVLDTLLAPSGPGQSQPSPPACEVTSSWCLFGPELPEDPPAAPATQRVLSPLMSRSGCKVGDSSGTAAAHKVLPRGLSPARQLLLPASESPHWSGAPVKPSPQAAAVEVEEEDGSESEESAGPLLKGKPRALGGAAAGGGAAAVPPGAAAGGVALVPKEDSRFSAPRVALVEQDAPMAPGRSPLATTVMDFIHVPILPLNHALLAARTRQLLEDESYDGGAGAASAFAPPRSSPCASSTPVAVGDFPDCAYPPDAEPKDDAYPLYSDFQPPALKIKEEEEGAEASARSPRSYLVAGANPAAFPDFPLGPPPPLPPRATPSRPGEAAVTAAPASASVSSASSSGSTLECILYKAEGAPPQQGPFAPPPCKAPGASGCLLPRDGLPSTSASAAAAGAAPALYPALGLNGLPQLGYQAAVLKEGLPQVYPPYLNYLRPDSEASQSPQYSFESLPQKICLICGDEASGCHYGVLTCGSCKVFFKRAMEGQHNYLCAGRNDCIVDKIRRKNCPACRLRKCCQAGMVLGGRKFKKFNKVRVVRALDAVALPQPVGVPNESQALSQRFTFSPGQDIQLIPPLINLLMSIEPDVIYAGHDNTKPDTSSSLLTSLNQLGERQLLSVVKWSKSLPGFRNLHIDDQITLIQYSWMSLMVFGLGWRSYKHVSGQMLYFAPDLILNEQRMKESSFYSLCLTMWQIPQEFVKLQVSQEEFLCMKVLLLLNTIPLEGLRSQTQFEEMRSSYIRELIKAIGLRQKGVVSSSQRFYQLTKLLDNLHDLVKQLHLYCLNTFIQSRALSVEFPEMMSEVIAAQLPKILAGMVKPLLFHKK
Outline: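 PR-UAS-bla HEK 293T cells (beta-lactamase reporter under UAS) in 2% charcoal-stripped FBS, dosed with 23 nL compound after 6 hr, incubated 16hr at 37C. LiveBLAzer B/G FRET substrate added, fluorescence read after 2 hours.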

[2] = molecular target: Progesterone receptor (Homo sapiens) (UniProt P06401); assay: qHTS assay to identify small molecule antagonists of the progesterone receptor (PR) signaling pathway (AID 1346795; active = well fitted inhibition curve with a large enough effect in the signal ratio in the repeat runs, not every such curve was filed as active; the % refers to the signal ratio; note: potency is the fitted concentration of half-maximal effect)
Outline: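 PR-UAS-bla HEK293T cells with beta-lactamase reporter under UAS control, in 2% charcoal-stripped FBS, treated with compounds plus 1 nM promegestone (R5020, final) for 16 hr at 37C. Read-out: FRET beta-lactamase substrate fluorescence after 2 hr at room temperature.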

[3] = qHTS assay to identify small molecule antagonists of the progesterone receptor (PR) signaling pathway - cell viability counter screen (AID 1346798); note: nearly all actives have a fitted effect of over 50% in size; note: potency is the fitted concentration of half-maximal effect
Outline: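 PR-UAS-bla HEK293T cells, 3,000/well in 2% charcoal-stripped FBS medium, dosed with compounds plus R5020 agonist and incubated 16 h at 37C. Viability then measured in the same wells by CellTiter-Glo luminescence after 30 min at RT.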

[4] = qHTS assay to identify small molecule agonists of the progesterone receptor (PR) signaling pathway - cell viability counter screen (AID 1346799; calls by dose curve; note: nearly all actives have a fitted effect of over 45% in size; note: potency is the fitted concentration of half-maximal effect)
Outline: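 Counter screen in the PR-UAS-bla HEK293T wells (2% charcoal-stripped FBS, 16 h compound exposure at 37 C) after the bla read. CellTiter-Glo added, 30 min at room temperature, luminescence read as cell viability.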

[5] = qHTS assay to identify small molecule antagonists of the TGF-beta/Smad signaling pathway - cell viability counter screen (AID 1346824); note: nearly all actives have a fitted effect of over 50% in size; note: potency is the fitted concentration of half-maximal effect
Outline: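 SBE-bla HEK 293T cells, incubated overnight, then compound plus 0.25 ng/mL TGF-beta1 (stock added) for 5 hr at 37 C. Viability was read in the same wells by CellTiter-Glo luminescence after 30 min at room temperature.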

[6] = qHTS assay to identify small molecule agonists of the TGF-beta/Smad signaling pathway - cell viability counter screen (AID 1346829); note: nearly all actives have a fitted effect of over 45% in size; note: potency is the fitted concentration of half-maximal effect
Outline: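 In parallel with the Smad reporter read, viability of HEK 293T cells stably carrying SBE-bla is quantified by ATP luminescence following 5 hr compound treatment.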

[7] = qHTS assay to identify small molecule agonists of the TGF-beta/Smad signaling pathway (AID 1346859; active = well fitted activation curve with a large enough effect in the signal ratio in the repeat runs, not every such curve was filed as active; the % refers to the signal ratio; note: series mostly up to about 77 µM)
Outline: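 SBE-bla HEK293T cells plated overnight, then compound exposure for 5 h at 37 C. Beta-lactamase reporter read with LiveBLAzer B/G FRET substrate after 2 h at room temperature, fluorescence at 405 nm excitation, 460/530 nm emission.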

[8] = Human pregnane X receptor (PXR) small molecule agonists, qHTS cell viability counter screen (AID 1346977); note: nearly all actives have a fitted effect of over 50% in size; note: potency is the fitted concentration of half-maximal effect
Outline: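 PXR-Luc HepG2 cells (2,000/well, 5% charcoal-stripped FBS) preincubated 5 hr, then exposed to compounds 24 hr at 37 C. Viability read in the same wells by CellTiter-Fluor fluorescence, reagent added at 23 hr, 1 hr incubation.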

[9] = Caspase-3/7 induction in HepG2 cells by small molecules, qHTS assay (AID 1346978); note: nearly all actives have a fitted effect of over 15% in size; note: potency is the fitted concentration of half-maximal effect
Outline: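 Wild-type HepG2 cells, 2,000/well, settled 5 hr at 37 C and 5% CO2, then compound-treated for 17 hr; caspase-3/7 activity read by luminescent Caspase-Glo 3/7 after 30 min at room temperature.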

[10] = Caspase-3/7 induction in CHO-K1 cells by small molecules, qHTS assay (AID 1346980); note: nearly all actives have a fitted effect of over 15% in size; note: potency is the fitted concentration of half-maximal effect
Outline: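 Wild-type CHO-K1 cells exposed to compounds for 17hr at 37 C, 5% CO2. Caspase-3/7 activity then measured by Caspase-Glo 3/7 luminescence after 30min at room temperature.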

[11] = Caspase-3/7 induction in HepG2 cells by small molecules, qHTS cell viability counter screen (AID 1346981); note: series mostly up to about 92 µM; nearly all actives have a fitted effect of over 30% in size
Outline: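 Wild-type HepG2 cells (2,000/well) were allowed to settle for 5 hr at 37 C, 5% CO2, then dosed with compounds in DMSO by pin transfer. After 16 hr at 37 C, CellTiter-Fluor was added and fluorescence read 1 hr later.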

[12] = molecular target: Nuclear receptor subfamily 1 group I member 2 (Homo sapiens) (UniProt O75469); assay: Human pregnane X receptor (PXR) small molecule agonists, qHTS assay (AID 1346982); note: nearly all actives have a fitted effect of over 35% in size; note: potency is the fitted concentration of half-maximal effect
Nuclear receptor subfamily 1 group I member 2 (Homo sapiens), sequence (O75469 whole entry, looked up): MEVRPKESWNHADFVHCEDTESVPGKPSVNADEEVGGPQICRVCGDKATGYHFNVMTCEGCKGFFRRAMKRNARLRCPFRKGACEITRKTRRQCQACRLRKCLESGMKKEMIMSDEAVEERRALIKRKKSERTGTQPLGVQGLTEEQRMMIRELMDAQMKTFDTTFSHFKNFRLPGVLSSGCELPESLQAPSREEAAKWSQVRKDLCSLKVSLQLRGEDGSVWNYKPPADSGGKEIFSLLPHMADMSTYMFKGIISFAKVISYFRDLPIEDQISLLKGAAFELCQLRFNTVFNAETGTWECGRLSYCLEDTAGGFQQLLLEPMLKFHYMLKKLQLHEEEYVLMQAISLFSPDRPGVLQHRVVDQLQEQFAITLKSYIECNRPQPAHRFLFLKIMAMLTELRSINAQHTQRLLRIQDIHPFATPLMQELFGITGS
Outline: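 PXR-Luc HepG2 cells (CYP3A4 promoter-driven luciferase) were seeded in medium with 5% charcoal-stripped FBS, left 5 hr at 37 C, then exposed to compounds in DMSO for 24 hr. Luminescence was read after ONE-Glo addition.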

[13] = molecular target: Cytochrome P450 2C19 (Homo sapiens) (UniProt P33261); assay: Cytochrome P450 Family 2 Subfamily C Member 19 (CYP2C19) small molecule antagonists: luciferase reporter qHTS assay (AID 1671197); note: nearly all actives have a fitted effect of over 65% in size; note: potency is the fitted concentration of half-maximal effect
Cytochrome P450 2C19 (Homo sapiens), sequence (P33261 whole entry, looked up): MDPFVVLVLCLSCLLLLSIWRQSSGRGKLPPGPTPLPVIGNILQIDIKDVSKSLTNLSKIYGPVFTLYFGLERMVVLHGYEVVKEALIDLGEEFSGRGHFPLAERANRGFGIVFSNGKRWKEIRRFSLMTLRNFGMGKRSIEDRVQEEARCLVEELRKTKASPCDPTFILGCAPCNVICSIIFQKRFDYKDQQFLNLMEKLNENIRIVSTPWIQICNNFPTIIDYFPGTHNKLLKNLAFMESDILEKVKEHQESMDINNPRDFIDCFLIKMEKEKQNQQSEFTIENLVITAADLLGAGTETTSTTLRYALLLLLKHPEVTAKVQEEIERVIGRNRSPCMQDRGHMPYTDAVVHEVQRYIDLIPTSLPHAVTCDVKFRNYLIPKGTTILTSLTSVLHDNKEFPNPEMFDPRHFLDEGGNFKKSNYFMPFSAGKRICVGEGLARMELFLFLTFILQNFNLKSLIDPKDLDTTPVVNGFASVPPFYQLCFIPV
Outline: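 Compounds were tested on CYP2C19 activity via proluciferin conversion to luciferin. The 37C, 1 h reaction followed NADPH addition; detection reagent stopped it.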

[14] = molecular target: Cytochrome P450 2C9 (Homo sapiens) (UniProt P11712); assay: Cytochrome P450 Family 2 Subfamily C Member 9 (CYP2C9) small molecule antagonists: luciferase reporter qHTS assay (AID 1671198); note: nearly all actives have a fitted effect of over 50% in size; note: potency is the fitted concentration of half-maximal effect
Cytochrome P450 2C9 (Homo sapiens), sequence (P11712 whole entry, looked up): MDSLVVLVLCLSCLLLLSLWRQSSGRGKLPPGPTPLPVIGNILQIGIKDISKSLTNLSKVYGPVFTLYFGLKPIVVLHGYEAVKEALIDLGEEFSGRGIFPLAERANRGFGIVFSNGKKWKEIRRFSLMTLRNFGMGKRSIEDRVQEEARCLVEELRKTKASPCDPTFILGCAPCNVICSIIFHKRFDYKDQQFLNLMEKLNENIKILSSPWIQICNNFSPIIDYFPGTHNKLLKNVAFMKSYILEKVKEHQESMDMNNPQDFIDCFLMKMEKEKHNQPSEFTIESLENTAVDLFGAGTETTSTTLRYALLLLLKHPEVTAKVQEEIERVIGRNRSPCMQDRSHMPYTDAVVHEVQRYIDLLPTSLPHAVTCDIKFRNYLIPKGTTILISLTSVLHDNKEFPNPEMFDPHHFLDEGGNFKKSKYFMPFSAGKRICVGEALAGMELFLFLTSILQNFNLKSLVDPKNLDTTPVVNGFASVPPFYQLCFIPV
Outline: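 P450-Glo proluciferin substrate with CYP2C9 enzyme; 10 min RT preincubation, then NADPH regeneration 1 h at 37C; luciferin detection reagent 20 min RT, luminescence in relative luminescence units.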

[15] = molecular target: Thyrotropin-releasing hormone receptor (Homo sapiens) (UniProt P34981); assay: qHTS assay to identify small molecule antagonists of the thyrotropin-releasing hormone receptor (TRHR) signaling pathway (AID 1346877; active = well fitted inhibition curve with a large enough effect in the repeat runs, not every such curve was filed as active; note: potency is the fitted concentration of half-maximal effect)
Thyrotropin-releasing hormone receptor (Homo sapiens), sequence (P34981 whole entry, looked up): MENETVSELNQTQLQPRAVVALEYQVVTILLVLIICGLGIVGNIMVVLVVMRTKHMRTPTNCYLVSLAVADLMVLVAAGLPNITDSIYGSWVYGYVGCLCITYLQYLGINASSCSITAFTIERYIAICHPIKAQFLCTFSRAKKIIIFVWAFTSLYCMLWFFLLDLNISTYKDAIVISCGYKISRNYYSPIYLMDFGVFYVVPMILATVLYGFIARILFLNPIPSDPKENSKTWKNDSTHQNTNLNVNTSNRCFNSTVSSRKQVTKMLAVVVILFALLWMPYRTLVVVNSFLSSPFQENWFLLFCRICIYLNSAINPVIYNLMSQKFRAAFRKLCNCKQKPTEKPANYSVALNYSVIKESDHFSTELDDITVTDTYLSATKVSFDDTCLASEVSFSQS
Outline: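 TRHR-expressing HEK293 cells were seeded, cultured 18 h at 37 °C, then loaded with calcium dye for 2 h. Compounds were pre-incubated 5 min at room temperature before 1 nM TRH (final) was added, and kinetic fluorescence was recorded for 3 min.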

[16] = molecular target: Thyrotropin-releasing hormone receptor (Homo sapiens) (UniProt P34981); assay: qHTS assay to identify small molecule agonists of the thyrotropin-releasing hormone receptor (TRHR) signaling pathway (AID 1346891; calls by dose curve; note: potency is the fitted concentration of half-maximal effect; for activation: series mostly up to about 58 µM)
Outline: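 HEK293 cells expressing TRHR plated 18 h at 37 C/5% CO2, calcium dye-loaded 2 h at 37 C, then compound added (agonist mode); kinetic calcium fluorescence read 3 min at 1 s intervals; 15 concentrations in triplicate.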

[17] = Caspase-3/7 induction in CHO-K1 cells by small molecules, qHTS cell viability counter screen (AID 1346979); note: nearly all actives have a fitted effect of over 35% in size; note: potency is the fitted concentration of half-maximal effect
Outline: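 Wild-type CHO-K1 cells (1,500/well) treated with compound after 5 h plating; after 16 h at 37C, viability read as CellTiter-Fluor fluorescence following 1 h reagent incubation, in the same wells as the caspase read.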

[18] = molecular target: Cytochrome P450 2D6 (Homo sapiens) (UniProt P10635); assay: Cytochrome P450 Family 2 Subfamily D Member 6 (CYP2D6) small molecule antagonists: luciferase reporter qHTS assay (AID 1671196); note: nearly all actives have a fitted effect of over 50% in size; note: potency is the fitted concentration of half-maximal effect
Cytochrome P450 2D6 (Homo sapiens), sequence (P10635 whole entry, looked up): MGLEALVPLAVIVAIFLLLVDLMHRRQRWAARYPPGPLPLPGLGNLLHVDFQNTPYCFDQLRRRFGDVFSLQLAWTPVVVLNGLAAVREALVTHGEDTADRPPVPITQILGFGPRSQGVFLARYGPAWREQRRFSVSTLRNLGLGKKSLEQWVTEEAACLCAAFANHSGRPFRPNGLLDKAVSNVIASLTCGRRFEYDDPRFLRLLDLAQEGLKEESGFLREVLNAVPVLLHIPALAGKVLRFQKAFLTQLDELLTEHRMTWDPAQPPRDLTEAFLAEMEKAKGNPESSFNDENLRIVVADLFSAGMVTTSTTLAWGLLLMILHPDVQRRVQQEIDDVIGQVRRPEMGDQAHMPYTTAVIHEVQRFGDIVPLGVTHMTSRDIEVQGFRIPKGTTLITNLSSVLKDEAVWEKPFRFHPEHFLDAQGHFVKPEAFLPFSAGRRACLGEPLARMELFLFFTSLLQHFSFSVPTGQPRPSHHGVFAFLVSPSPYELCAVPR
Outline: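 CYP2D6 enzyme–substrate mix was held with compound for 10 min at room temperature, then NADPH regeneration solution was added and the reaction ran 1 h at room temperature. Luciferin product was detected by luminescence after 20 min with detection reagent.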

[19] = molecular target: Nuclear receptor subfamily 1 group I member 2 (Rattus norvegicus) (UniProt Q9R1A7); assay: Rat pregnane X receptor (rPXR) activation by small molecules, qHTS assay (AID 1346983); conditions: rPXR luciferase reporter cells, One-Glo luminescence, 24 h; max activation: stronger effect = higher value; note: nearly all actives have a fitted effect of over 20% in size
Nuclear receptor subfamily 1 group I member 2 (Rattus norvegicus), sequence (Q9R1A7 whole entry, looked up): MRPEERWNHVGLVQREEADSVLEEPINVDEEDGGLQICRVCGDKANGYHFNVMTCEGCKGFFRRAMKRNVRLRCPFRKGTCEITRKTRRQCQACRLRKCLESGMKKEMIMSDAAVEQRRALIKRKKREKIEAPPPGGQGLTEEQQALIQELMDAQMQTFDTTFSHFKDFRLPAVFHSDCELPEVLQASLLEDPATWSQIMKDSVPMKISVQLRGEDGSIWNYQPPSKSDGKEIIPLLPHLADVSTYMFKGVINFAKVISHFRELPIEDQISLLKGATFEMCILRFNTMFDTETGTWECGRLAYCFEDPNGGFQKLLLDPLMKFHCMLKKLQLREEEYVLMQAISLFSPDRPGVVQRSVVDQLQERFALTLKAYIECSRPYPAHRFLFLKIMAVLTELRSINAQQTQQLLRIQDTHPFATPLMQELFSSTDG
Outline: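 Cell-based rPXR activation assay: rPXR cells, 2,000 per well, rested 5hr at 37 C, then exposed to compounds in DMSO for 24 hr at 37 C. Luciferase activity read by One-Glo luminescence after 30 min at room temperature.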

[20] = molecular target: Nuclear receptor subfamily 1 group I member 2 (Homo sapiens) (UniProt O75469); assay: CYP3A4 induction through human pregnane X receptor (PXR) by small molecules, qHTS assay (AID 1346984); note: nearly all actives have a fitted effect of over 40% in size
Outline: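 DPX-2 cells (HepG2 co-transfected with PXR and CYP3A4 promoter-luciferase) treated with compounds 24 h at 37C; luciferin-IPA CYP3A4 substrate 3uM final added for 3 h, then One-Glo; luminescence read. qHTS format.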

| Structure (SMILES) | outcome [1] | Potency [2] | Potency [3] | Potency [4] | Potency [5] | Potency [6] | Potency [7] | Potency [8] | Potency [9] | Potency [10] | Potency [11] | Potency [12] | Potency [13] | Potency [14] | Potency [15] | Potency [16] | Potency [17] | Potency [18] | max activation [19] | Potency [20] |
| --- | --- | --- | --- | --- | --- | --- | --- | --- | --- | --- | --- | --- | --- | --- | --- | --- | --- | --- | --- | --- |
| OCCCS | inactive | inactive | inactive | inactive | inactive | inactive | inactive | inactive | inactive | inactive | inactive | inactive | inactive | inactive | – | – | – | – | – | – |
| ClC/C=C\CCl | inactive | inactive | inactive | inactive | inactive | inactive | inactive | inactive | inactive | inactive | – | – | 33.1 µM (active) | inactive | inactive | inactive | – | – | – | – |
| CC(C)CCOCCC(C)C | inactive | inactive | inactive | inactive | inactive | inactive | inactive | inactive | inactive | inactive | inactive | inactive | – | inactive | – | – | inactive | – | – | – |
| C/C=C/CO | inactive | inactive | inactive | inactive | inactive | inactive | inactive | inactive | inactive | inactive | inactive | inactive | inactive | inactive | inactive | inactive | – | inactive | – | – |
| Cc1cccc(N(C)C)c1 | inactive | inactive | inactive | inactive | inactive | inactive | inactive | inactive | inactive | inactive | – | inactive | – | inactive | – | – | – | inactive | – | – |
| CCCSS/C(CCO)=C(\C)N(C=O)Cc1cnc(C)nc1N | inactive | inactive | inactive | inactive | inactive | inactive | inactive | – | inactive | – | inactive | – | inactive | – | inactive | inactive | – | 34.7 µM (active) | 9.56% | inactive |
| CCN=c1cc2oc3cc(NCC)c(C)cc3c(-c3ccccc3C(=O)OCC)c-2cc1C | inactive | 48.4 µM (active) and 54.5 µM (active) | 61.1 µM (active) | 48.4 µM (active) | 48.8 µM (active) and 49 µM (active) | 48.8 µM (active) and 49 µM (active) | – | 2.51 µM (active) and 1.54 µM (active) | 27.3 µM (active) | 43.1 µM (active) and 48.6 µM (active) | – | 2.42 µM (active) and 1.72 µM (active) | 7.94 µM (active) and 10 µM (active) | 7.94 µM (active) and 12.6 µM (active) | 8.47 µM (active) and 10.7 µM (active) | 6.89 µM (active) and 5.49 µM (active) | 965 nM (active) and 611 nM (active) | – | – | – |
| c1ccc2c(c1)CCC2 | inactive | inactive | inactive | inactive | inactive | inactive | inactive | inactive | inactive | inactive | inactive | inactive | inactive | inactive | inactive | inactive | – | inactive | – | – |
| CC(C)(C)c1cc(CCC(=O)NCCCCCCNC(=O)CCc2cc(C(C)(C)C)c(O)c(C(C)(C)C)c2)cc(C(C)(C)C)c1O | inactive | inactive | inactive | inactive | inactive | inactive | inactive | inactive | inactive | inactive | inactive | inactive | – | 1.42 µM (active) | inactive | inactive | – | inactive | – | – |
